Measurements: PubChem BioAssay (NCATS)
Results filed as inconclusive are left out. Values without a mark were called inactive. Active and inactive are the calls of the source. Calls come from the whole dose curve; as a rule, active = well fitted inhibition curve with a large enough effect; inconclusive = small, poorly fitted or top-dose-only effect; inactive = no such curve, though single readings can be large or run the other way.

Assay: Primary qHTS for inhibitors of La Crosse Virus (LACV) - induced cell death in SH-SY5Y cells (AID 1508616);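 for activity change: top concentration of the series differs between compounds; 0% = infected DMSO wells and 100% = uninfected DMSO wells; higher means more rescue of cells from virus-induced death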
Conditions: SH-SY5Y LACV cytopathicity rescue, ATP luminescence, 6 d; series mostly up to 9.63 µM; activity change: at the top concentration
Excerpt: Assay Provider: Karin Peterson Ph.D.
National Institute of Allergy and Infection Diseases, National Institute of Health
La Crosse Virus (LACV) is a California serogroup mosquito-borne arbovirus, family Peribunyaviridae, which is an endemic pathogen in North America and can induce a rare, life-threatening neurological disease in children. LACV was first isolated in the early 1960s, from a summer "rural encephalitis" case in La Crosse, Wisconsin, USA. Since then, LACV encephalitis cases have been found in more than twenty states, with most cases in the Mississippi and Ohio River basins. The life cycle of LACV is maintained between the vector, the eastern tree-hole mosquito Aedes triseriatus, and vertebrate hosts including eastern gray squirrels (Sciurus carolinensis) and chipmunks (Tamiasstriatus grinseus). […] Most LACV infections in humans are asymptomatic or induce mild clinical symptoms of fever, headache, lethargy and vomiting. However, in some cases LACV can cause severe neuroinvasive disease, including encephalitis, meningitis, and meningoencephalitis, requiring hospitalization. To date, there is neither a licensed vaccine nor a Food and Drug Administration (FDA) approved antiviral therapy available to prevent or treat LACV encephalitis. The primary treatment for viral encephalitis is palliative care due to the lack of therapeutics. In the current study, we conducted a screen of 4,096 FDA approved and bioactive small molecules against LACV, by screening for rescue of LACV-induced cell death in SH-SY5Y cells.
LACV-induced cytopathicity assay
SEQUENCE No. (1,2, 3, etc.); […] (e.g., Cells, Incubation, Reagent, etc.); VALUE and DESCRIPTION.
1. Reagent; 2 uL; Cell solution.
3. Compounds; 23nL; Compound library
4. Reagent; 12 uL; LACV virus
6. Reagent; 24 uL; ATPLite (PerkinElmer)
7. Time; 5 min; Room temperature
8. Detection; Luminescence; View
NOTES (numbers refer to sequence above)
1. Seed 6000 SH-SY5Y cells (ATCC CRL-2266) in 2 microL/well media (DMEM/F12 10% FBS, 1x L-Glutamine, 1x Pyruvate, 1x NEAA, 1x Pen/Strep) in 384-well assay plates (tissue culture treated, white, solid bottom).
2. Incubate at 37 degrees C with 5% CO2 for 24 hr.
3. Dispense 23 nL/well compounds in DMSO via pin transfer.
4. Dispense 12 microL/well of LACV (LACV/human/1978) in media at 0.01 MOI.
5. Incubate at for 6 days at 37C 5% CO2
6. Dispense 24 microL/well of ATPLite 1step Luminescence assay system (PerkinElmer).
7. Incubate for 5 min at room temperature.
8. Read luminescence signal (Viewlux plate reader, PerkinElmer). Data was normalized with DMSO control wells containing LACV as 0%, and DMSO control wells without virus as 100%.
Potency is the fitted concentration of half-maximal effect.

Structure (SMILES)	activity change [%]	Potency
COC(=O)N1CCN(C(=O)Cc2ccc(Cl)c(Cl)c2)C(CN2CCCC2)C1 (stereo not given)	-13.9	–
CC(=O)c1c(O)c(C)c(O)c(Cc2c(O)c3c(c(C(=O)/C=C/c4ccccc4)c2O)OC(C)(C)C=C3)c1O	81.6	–
COc1ccc2c(c1O)-c1cccc3c1[C@@H](C2)N(C)CC3	2.64	–
Cc1cc([C@@H]2CCCN2C)on1	-12.3	–
NC(CCCCCP(=O)(O)O)C(=O)O (stereo not given)	7.14	–
NC(C(=O)O)c1cc(=O)[nH]o1 (stereo not given)	-2.27	–
NNC(=O)c1ccc(O)cc1	10.5	–
C=CCN1CC[C@]23c4c5ccc(O)c4O[C@H]2/C(=N/NC(=O)c2ccccc2)CC[C@@]3(O)[C@H]1C5	-15.8	–
C[C@@H]1O[C@H](C[N+](C)(C)C)CS1	9.67	–
CCCN1CC[C@@H]2c3cc(O)ccc3CC[C@@H]21	-16.6	–
Cc1c2ccncc2c(C)c2c1[nH]c1ccccc12	–	1580 nM (active)
NC(=O)c1cc(N2CC2)c([N+](=O)[O-])cc1[N+](=O)[O-]	-16	–
CC(=O)NBr	-8.87	–
C[N+](C)(C)CC#CCOC(=O)Nc1cccc(Cl)c1	34	–
CN1CC[C@@]2(C)c3cc(OC(=O)Nc4ccccc4)ccc3N(C)[C@@H]12	0.603	–
CCCN(CCC)[C@H]1CCc2c(F)ccc(O)c2C1	-7.98	–
C[C@H](Cc1ccc2c(c1)OC(C(=O)O)(C(=O)O)O2)NC[C@H](O)c1cccc(Cl)c1	-4.97	–
Oc1ccc2c3c1O[C@H]1c4oc5ccccc5c4C[C@@]4(O)C(C2)N(CC2CC2)CCC314 (stereo not given in full)	7.96	–
NCCc1c[nH]c2ccc(C(N)=O)cc12	-17	–
OCc1cnc[nH]1	2.25	–

Structure (SMILES)	activity change [%]	Potency
CN1C2CCC1CC(OC(c1ccccc1)c1ccccc1N)C2 (stereo not given)	-14.3	–
OC1CCCCC1N1CCC(c2ccccc2)CC1 (stereo not given)	0.381	–
C=CCN1CCC23c4c5ccc(O)c4O[C@H]2C(=O)CC[C@@]3(O)C1C5 (stereo not given in full)	33.2	–
CN1CCc2cccc(Cl)c2CC1	50.2	–
Nc1ccc(CCN2CCN(c3cccc(C(F)(F)F)c3)CC2)cc1	3.59	–
O=S1(=O)N(CCN2CC=C(c3c[nH]c4cc(F)ccc34)CC2)c2cccc3c2N1CCC3	-18.4	–
CC(N)Cc1c[nH]c2ccc(OCc3cccs3)cc12 (stereo not given)	-9.04	–
COc1ccc(CNC(=O)/C=C/c2ccc3[nH]cc(CCN(C)C)c3c2)cc1	-3.28	–
CN1CCC(c2c[nH]c3ccc(O)cc23)CC1	7.35	–
CN1CC[C@@]2(C)c3cc(O)ccc3N(C)C12 (stereo not given in full)	-18	–
C/C(O)=C(\C#N)C(=O)Nc1cc(Br)ccc1Br	6.35	–
C#CCN[C@H](C)Cc1ccccc1	-12.3	–
N[C@@H](CCl)C(=O)O	-6.51	–
C[N+]1(C)CCN(c2ccccc2)CC1	2.8	–
Clc1cc(I)cc(Cl)c1NC1=NCCN1	2.18	–
O=C1C=CC(=O)C=C1	-13.9	–
O=C1CC[C@@]2(O)C3Cc4ccc(O)c5c4C2(CCN3CC2CC2)[C@H]1O5 (stereo not given in full)	19.9	–
CC(C)(C)c1cc(C=C(C#N)C#N)cc(C(C)(C)C)c1O	-70.3	–
NCC(CP(=O)(O)O)c1ccc(Cl)cc1 (stereo not given)	27	–
CCCN1CCC[C@@H](c2cccc(O)c2)C1	11.9	–
